# Hits are enriched below; roughly 5.7% of the tested compounds scored in any of these assays.
# GLP1R cytotox = cytotoxicity counter-screen for GLP-1 receptor inverse agonists | HEK293 cAMP-luciferase reporter cells, luminescence, 24 h | Potency, µM (series often up to 38.3 µM), inactives show top-dose activity change, negative = inhibition, actives largely listed as inhibitors | 410,000 compounds, 0.13% hits | AID 624418;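 further: loss of luciferase light is scored as toxicity; potency means the concentration at half of the fitted maximal effect; on the % scale 0 is the no-effect control and ±100 the full control effect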
#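 Luminescence readout: signal drop marks cytotoxicity. Plated cells grew 12 h at 37 °C, 5% CO2, received 23 nL compound for 24 h, then got luciferase reagent, read after 12 min at RT.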
# DRD3 antagonist = antagonists of human D3 dopamine receptor; D3R cells, DiscoveRx beta-arrestin luminescence, antagonist mode; hits give low values; max response, negative = inhibition, %; 360,000 compounds, 2.5% hits; in the data active means max response below about -50%; inconclusive means no clear call, values can overlap the other calls; further: on the % scale 0 is the no-effect control and ±100 the full control effect
#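 Cells plated overnight at 1500 cells/well, then exposed to library compounds with dopamine controls for 90 minutes at 37 degrees C. DiscoveRx reagent added for 30–60 minutes at room temperature; luminescence read, quantitative HTS format.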
# D3 ag = activates the human D3 dopamine receptor | P35462 | D3R DiscoveRx beta-arrestin cells, luminescence, 90 min | max activation, % | 410,000 compounds, 0.58% hits; in the data active means max activation above about 30%; further: 0% is about no effect
#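 Agonist mode: compounds and dopamine controls were applied to plated cells for 90 min at 37 degrees C after an overnight attachment at 1500 cells/well. Luminescent read-out followed 30 - 60 minutes at room temperature with DiscoveRx detection reagent.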
# ClpP mod = qHTS Assay for Activators of ClpP | Potency, µM (highest dose often 57.5 µM), for the others: at the top dose activity change, negative = active | 340,000 compounds, 1.9% hits | purified B. subtilis ClpP, FRET peptide cleavage, 20 min; active means well fitted falling curve with a large enough effect; inconclusive means small, poorly fitted or top-dose-only effect; inactive means no such curve, though single readings can be large or run the other way; further: potency means the concentration at half of the fitted maximal effect; the source files actives as falling curves though it sought activators and does not explain the sign; nearly all actives have a fitted effect of over 65% in size
# Target sequence (P80244 whole entry, looked up): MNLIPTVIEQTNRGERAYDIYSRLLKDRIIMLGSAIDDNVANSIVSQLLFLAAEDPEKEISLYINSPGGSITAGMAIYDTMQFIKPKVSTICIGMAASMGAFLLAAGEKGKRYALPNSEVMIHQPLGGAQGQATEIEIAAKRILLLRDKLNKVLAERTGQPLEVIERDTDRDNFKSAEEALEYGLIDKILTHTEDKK
#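 FRET quenching reversal measured ClpP activation: 10 microg/mL B. subtilis ClpP at pH 8 with the FRET-FV decapeptide, read at 430 nm after 320 nm excitation. The 20-min minus 0-min signal was scaled between DMSO/no-enzyme wells and ADEP (5.8 microM final).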
# GLP-1R inv ag = GLP-1 receptor (human) inverse agonism | P43220 | HEK293 GLP-1R CRE-luciferase, luminescence, 24 h; GLP-1R form is constitutively active | Potency, µM (titrated, usually from 38.3 µM), for inactives: at the highest dose activity change, negative = inhibition, actives largely listed as inhibitors | 410,000 compounds, 1.6% hits | AID 624417; further: potency means the concentration at half of the fitted maximal effect; on the % scale 0 is the no-effect control and ±100 the full control effect; nearly all actives have a fitted effect of over 55% in size
#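 HEK293 cells stably co-expressing a cAMP-responsive luciferase reporter and constitutively active GLP-1R were seeded, incubated 12 h, then exposed to compounds for 24 h at 37 C. Luminescence was read 12 min after detection reagent; inverse agonists lower signal.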
# GLP1R ag = agonists of human GLP-1 receptor; 380,000 compounds, 0.007% hits; P43220; Potency, µM (series often up to 45.6 µM), for inactives: at the highest dose activation, actives largely listed as activators; AID 624172; HEK293 GLP-1R CRE-luciferase, luminescence, 4-6 h; cells express a hypersensitive GLP-1R form; further: potency means the concentration at half of the fitted maximal effect; % of control where 0% means no effect
# * marks the source's active call; other numbers are inactive results; u = inconclusive; x = no result given. Unless noted, the call rests on the fitted dose curve; in most records, active means well fitted curve in the direction sought with a large enough effect; inconclusive means small, poorly fitted or top-dose-only effect, or another doubt; inactive means no such curve, though single readings can be large; an effect the other way counts as inactive or inconclusive.
SMILES,GLP1R cytotox,DRD3 antagonist,D3 ag,ClpP mod,GLP-1R inv ag,GLP1R ag
COc1cc(/C=N/n2c(-c3cc(C)[nH]n3)n[nH]c2=S)cc(OC)c1OC,9.6%,-51.4*,-8.2,x,16.7%,12.1%
CCOc1ccc(-n2c(=O)c3c(C)c(C(=O)N(C)C)sc3n(Cc3cc(C)ccc3C)c2=O)cc1,-3.2%,x,-9.6,-2.8%,10.5%,x
CN(C)c1ccc(P(=O)(CC(=O)N/N=C/c2ccc(C#N)cc2)OCCCl)cc1 (stereo unspecified),1.3%,-62.7*,-25.4,-2.3%,12.8%,11.1%
COc1ccc(CSc2nc3ccncc3n2CC(=O)Nc2cc(C)cc(C)c2)cc1,u,x,-22.6,u,u,x
COc1ccc(-c2oc3ncn4nc(-c5ccccc5OC)nc4c3c2-c2ccc(OC)cc2)cc1,0.0%,x,-15.4,-23.9%,7.0%,x
Cc1ccc(C(=O)C[n+]2ccc(-c3nnc4n3CCC4)cc2)cc1,18.8%,5.7,2.4,11.2µM*,24.2%,17.4%
CC1(C(=O)NS(=O)(=O)c2cccc(Cl)c2)CCN1C(=O)CC1CCCCC1 (stereo unspecified),3.4%,0.0,-11.2,-1.0%,-13.4%,-5.5%
CCC(=O)Nc1c(C#N)c2nc3ccccc3nc2n1-c1ccccc1C,324.3%,80.3,1.3,3.55µM*,2.9%,2.2%
Clc1ccc(SCCCCN2CCNCC2)cc1,-19.1%,-2.2,-3.9,-0.5%,1.78µM*,0.1%
CCOC(=O)C1(Cc2ccccc2C)CCCN(C(=O)CN2CCCCC2=O)C1 (stereo unspecified),-4.5%,-21.1,58.5*,x,15.8%,5.9%
COc1ccc(-c2cc(-c3ccccc3)n3ncnc3n2)cc1,7.1%,0.0,2.7,31.6µM*,6.4%,0.1%
COC(=O)C1=C(C)NC(C)=C(C(=O)OC)C1c1cn(-c2ccccc2)nc1-c1ccco1,0.7%,11.9,-1.9,28.2µM*,0.0%,1.3%
CSCC[C@H](NC(=O)[C@H](Cc1ccccc1)n1c(=O)[nH]c2ccccc2c1=O)C(=O)N1CCC(C(=O)O)CC1,2.3%,10.7,31.8*,-18.0%,3.6%,-3.5%
CC(=O)Oc1cc2c(cc1OC(C)=O)C(=O)CCCC2,-13.0%,-1.5,66.1*,0.7%,7.3%,-3.2%
COc1ccc(F)cc1C(=O)C1CCCN(Cc2c[nH]c3ccccc23)C1 (stereo unspecified),4.3%,-106.7*,-11.8,-0.2%,u,11.2%
Cc1ccc(N(C)S(=O)(=O)c2ccc3[nH]c(=O)ccc3c2)cc1,0.0%,x,-3.2,6.4%,13.0%,x
Cc1ccc(-c2cc3nc(-c4ccccc4)cc(C(F)(F)F)n3n2)cc1,11.1%,x,0.9,0.2%,3.3%,x
Cc1ccccc1C1NC(c2ccccc2C)C([N+](=O)[O-])C(C)(C)C1[N+](=O)[O-] (stereo unspecified),0.4%,-17.0,5.9,x,u,7.3%
CC1CCN(CC(O)COCCC23CC4CC(CC(C4)C2)C3)CC1 (stereo unspecified),u,-57.4*,-21.4,0.6%,u,0.5%
CC(C)(C)NC(=O)C(c1ccc(C#N)cc1)n1c(=O)c(-c2ccco2)nc2ccccc21 (stereo unspecified),-0.4%,6.9,1.3,4.1%,8.2%,x
Cc1ccc(C2CC(=O)n3nc(-c4ccc(F)cc4)nc3S2)cc1 (stereo unspecified),-5.4%,x,-9.1,-1.5%,0.1%,x
COc1cc2cc(C(c3nnnn3C(C)(C)C)N3CCc4ccccc43)c(=O)[nH]c2cc1OC (stereo unspecified),-14.1%,-11.6,7.0,16.8%,64.1%,15.1%
CCOc1nc(NC(=O)NS(=O)(=O)Oc2cccc(F)c2)nc(-c2ccccc2)n1,1.1%,x,5.5,0.6%,45.8%,-5.0%

# From PubChem
